Vaccinia mCherry: inhibitors of vaccinia virus infection (mCherry reporter signal). 310,000 tested, 0.63% active. Vaccinia virus mCherry reporter infection, fluorescence. AID 720579. Potency, µM (highest dose often 36.5 µM), inactives show top-dose activity change, negative = inhibition, usual class: inhibitors; calls by dose curve; tested in A549 cells; note: potency is the fitted concentration of half-maximal effect; nearly all actives have a fitted effect of over 35% in size
HCV inh: inhibitors of hepatitis C virus infection; Huh7.5.1 HCVcc-Cre infection, luciferase reporter, 44 h; Potency, µM (doses to about 41.8 µM), for inactives: top-dose activity change, negative = inhibition, hits mostly inhibitors; 340,000 tested, 3.4% active; note: potency is the fitted concentration of half-maximal effect
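Reporter virus HCVcc-Cre (~0.5 moi) infects cells exposed to compound; seeding density 1,000 cells/well with 4 h settling beforehand. Luminescence, 15 sec read, taken 44 h post-infection following a 15 min RT substrate incubation.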
Vaccinia Venus: vaccinia inhibition (Venus reporter) | Vaccinia virus Venus reporter expression, fluorescence | Potency, µM (top dose mostly 36.5 µM), for inactives: top-dose activity change, negative = inhibition, most hits filed as inhibitors | 330,000 tested, 0.46% active | AID 720580; calls by dose curve; tested in A549 cells; note: potency is the fitted concentration of half-maximal effect; nearly all actives have a fitted effect of over 30% in size
HCMV antiviral: blocks human cytomegalovirus replication. HFF cells, HCMV-luciferase reporter, 72 h; stronger effect = lower value. activity change, negative = inhibition, % at 57.5 µM. 410,000 tested, 4.5% active. AID 1259415; in the data active = activity change below about -60%; inconclusive = no clear call, values can overlap the other calls; inactive = above about -39%
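Screen run at 2 compound doses on HFFs infected with reporter HCMV, MOI 1 PFU/cell. Luciferase activity from cell lysates at 72 h post infection gave inhibition relative to buffer-only and Salinomycin wells.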
Sm TGR block: blocks Schistosoma mansoni thioredoxin glutathione reductase; Q962Y6; purified TGR, DTNB reduction, TNB absorbance 405 nm; Potency, µM (top dose mostly 114 µM), inactives show top-dose activity change, negative = inhibition, actives largely listed as inhibitors; 360,000 tested, 3% active; AID 485364; note: potency is the fitted concentration of half-maximal effect; nearly all actives have a fitted effect of over 60% in size
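First, TGR (20 nM dispensed) and NADPH were mixed with compound. Second, a 15 min room-temperature incubation followed. Third, further NADPH and then DTNB were added to start the reaction. Finally, TNB absorbance was monitored kinetically.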
FMDV inh: foot and mouth disease virus antiviral activity; AID 1159524; FMDV antiviral cell-based qHTS; Potency, µM (top dose mostly 57.9 µM), inactives show at the top dose activity change, negative = inhibition, usual class: inhibitors; 410,000 tested, 1.2% active; calls by dose curve; tested in HEK293T cells; note: read-out not given here; potency is the fitted concentration of half-maximal effect; nearly all actives have a fitted effect of over 45% in size
Starred values were filed as active, the others as inactive; i = inactive; ? = inconclusive; . = no result shown; ! = a repeat was not active; [ ] = dose if it differs, or a comment. Rows were chosen to be rich in hits. Some 9.3% of all compounds tested hit in one or more screens of this group. Unless noted, calls come from the whole dose curve; as a rule, active = well fitted curve in the direction sought with a large enough effect; inconclusive = small, poorly fitted or top-dose-only effect, or another doubt; inactive = no such curve, though single readings can be large; an effect the other way counts as inactive or inconclusive. % is set by controls: 0 for no effect and ±100 for the full control effect.

SMILES	Vaccinia mCherry	HCV inh	Vaccinia Venus	HCMV antiviral	Sm TGR block	FMDV inh
Cc1nn2c(NCCN3CCOCC3)c3c(nc2c1-c1ccccc1)CCCC3	i	?	9%	?	4%	-12%
COc1ccc(NC(=O)N(C)C[C@H]2Oc3c(NC(=O)c4nc5ccccc5s4)cccc3C(=O)N([C@@H](C)CO)C[C@H]2C)cc1	-10%	?	?	-103*	.	-14%
Cc1cc(NC(=O)Nc2ccccc2F)ccc1Br	-8%	13µM*	?	-19	17%	-8%
COCCCNC(=S)N1CCN(C(=O)c2ccco2)CC1	-12%	22%	-11%	7	-15%	-15%
Cc1noc(C)c1COc1ccccc1C(=O)NNC(=O)C(C)Oc1ccccc1F (stereo not drawn)	i	?	-12%	-9	3%	-21%
CCN(C(=O)CN1c2ccccc2CC1C)c1c(N)n(Cc2ccccc2)c(=O)[nH]c1=O (stereo not drawn)	-3%	20%	10%	-64*	-13%	-12%
Cc1ccc(C)n1-c1sccc1C(=O)O	-10%	12%	10%	.	40µM*	0%
O=C(NCC1CCCO1)C(c1cccs1)N(Cc1cccs1)C(=O)Cn1nnc(-c2cccs2)n1 (stereo not drawn)	i	-19%	-11%	-7	-1%	17%
Cn1c(=O)c([N+](=O)[O-])c(-n2cnc3ccccc32)c2ccccc21	-5%	?	-15%	-1	16µM*	?
CC(C)[C@H](CO)Nc1nc(Nc2ccc(Cl)c(C(=O)O)c2)c2ncn(C(C)C)c2n1	i	18%	-10%	-19	18%	-22%
O=C1c2ccc([N+](=O)[O-])cc2NC(c2ccco2)N1/N=C/c1ccco1 (stereo not drawn)	-3%	-18%	20%	-11	40µM*	-3%
CCN(C(=O)CN1CCN(c2cccc(Cl)c2)CC1)c1c(N)n(Cc2ccccc2)c(=O)[nH]c1=O	-1%	-20%	-10%	-11	-4%	-14%
CCNS(=O)(=O)c1ccc(CCC(=O)Nc2cc(Cl)ccc2Oc2ccccc2)cc1	?	10µM*	?	?	-3%	?
Cc1cc(=O)n(CCc2ccccc2)c(O)c1C#N	.	-9%	-5%	5	?	8%
CCCOc1ccc(N2C(=O)CC(SCC(N)C(=O)OCC)C2=O)cc1 (stereo not drawn)	.	5%	.	31	?	23%
CCOc1ccc(/C=C/C(=O)OCC(=O)NCCc2ccc(OCC)c(OCC)c2)cc1OC	-11%	7.9µM*	-11%	-5	11%	-26%
O=C(CSc1ccc(Cl)cc1)Nc1ccc(N2CCN(C(=O)c3ccc(Cl)cc3)CC2)cc1	.	-10%	.	-36	-23%	-3%
O=C(O)CC(C(=O)O)N1C(=O)/C(=C/c2ccc(-c3nc4ccccc4s3)o2)SC1=S (stereo not drawn)	-18%[1.46 µM]	29%	-7%	-3	?	-9%
COc1ccc(C(=O)Cc2ccc(OC)c(OC)c2)cc1	i	?	-16%	6	-2%	.
O=C(/C=C/c1ccccc1)Nn1c(-c2cccs2)nc2ccccc2c1=O	.	-15%	.	-61*	-4%	-9%
COc1cccc(C2C(=O)N(C3CCCCC3)CC(=O)N2Cc2ccc(Cl)cc2)c1 (stereo not drawn)	-13%	.	-9%	-68*	10%	1%
COc1cc(CNCCSc2nnnn2C)ccc1OCc1ccccc1	-12%	.	-10%	?	1%	29%
COc1ccc(CCN(C)C2CC(=O)N(c3ccccc3)C2=O)cc1OC (stereo not drawn)	i	5%	-3%	11	11µM*	-5%
Cc1cccc2cc(C#N)c(NCCNC(=O)COc3ccccc3)nc12	.	?	.	-23	-5%	-18%
CCCOc1ccc(OCCn2nc(C(=O)O)c3ccccc3c2=O)cc1	-2%	16%	-6%	85	-7%	-15%
SMILES	Vaccinia mCherry	HCV inh	Vaccinia Venus	HCMV antiviral	Sm TGR block	FMDV inh
O=C(c1ccco1)N1CCN(C(c2cccs2)c2nnnn2C2CCCC2)CC1 (stereo not drawn)	-15%	-7%	-14%	-101*	-35%	18%
COc1ccc(-c2cc(=O)n(-c3nc4ccccc4[nH]3)[nH]2)cc1	.	?	.	-90*	-7%	12%
C#Cc1ccc([C@@H]2C=C(C(=O)N3CCN(Cc4ccccc4)CC3)O[C@H](OCC)[C@H]2CCCO)cc1	i	?	-12%	-16	?	-28%
O=S(=O)(c1cccc2cccnc12)N1CCc2ccccc21	.	-6%	-25%	-63*	0%	7%
CCCOc1ccc(N2C(=O)CC(N(CCc3ccc(OC)c(OC)c3)C(=O)c3ccccc3)C2=O)cc1 (stereo not drawn)	.	?	.	-36	6%	16%
CCOc1ccc(N2CSC(=S)N(c3ccc(OCC)cc3)C2)cc1	.	?	.	2	21%	4%
CC(C)(C)c1nnc(N/N=C/c2ccccc2)n(N)c1=O	-6%	11%	-18%	-8	8%	-25%
COc1cccc(CN2CCNC(=O)C2CC(=O)NCCn2nc(C)cc2C)c1OC (stereo not drawn)	i	5%	-4%	-11	?	40%
CCN(CC)CCOc1ccc(Br)cc1	i	?	-6%	?	-6%	.
O=C(Nc1ccc(F)cc1)C1CCN(c2ncnc3c2nc2n3CCCCC2)CC1	.	3%	.	-9	-8%	-9%
CC[n+]1c(-c2ccccc2)csc1Nc1c(C)n(C)n(-c2ccccc2)c1=O	.	?	.	-39	-5%	-15%
CCOC(=O)Cn1c(Br)nc2c1c(=O)[nH]c(=O)n2C	-4%	-3%	-12%	0	6%	.
CC1CCN(C2CC(=O)N(c3ccc(Br)cc3Br)C2=O)CC1 (stereo not drawn)	i	8%	4%	-31	20µM*	-22%
ON=C1c2ccccc2-c2ccccc21	.	?	.	43	7%	11%
CCOC(=O)c1c(NC(=O)CSc2nc3cc(Cl)ccc3c(=O)n2Cc2ccco2)sc(C(=O)N(C)C)c1C	5%	?	-12%	-68*	-13%	-12%
COc1ccc(CN(C)C(=O)C2CC(=O)N(c3ccc4c(c3)OCCO4)C2)cc1 (stereo not drawn)	2%	.	-7%	29	.	-15%
COc1ccc(CNC(=O)Cn2ccc3cc(S(=O)(=O)N4CCCCCC4)ccc32)cc1OC	-16%	.	-14%	-10	0%	9%
O=C(CCCn1ccc2cc(S(=O)(=O)N3CCCC3)ccc21)NCc1ccc(Cl)cc1	-26%[7.34 µM]	.	-29%[7.34 µM]	-87*	6%	?
O=C(Nc1ccc([N+](=O)[O-])c(NC(=O)C2CCCO2)c1)C1CCCO1 (stereo not drawn)	-11%	-2%	-13%	-17	-7%	15%
CCCCCN=C(N)N/N=C/c1c[nH]c2ccc(OC)cc12	?	?	11µM*!	-100*	.	?
O=C(O)CCCN1C(=O)/C(=C\c2ccc(-c3nc4ccccc4s3)o2)SC1=S	i	-13%	-8%	?	35µM*	-9%
